The results in this text go back to paper PMC7819943, “Rice protein-binding microarrays: a tool to detect cis-acting elements near promoter regions in rice”.

Over roughly 68,000 sequences, “fluorescence intensity (a.u.)” has its median near 9,100; the highest 2% begin near 16,000. Shown is part of a subset that was picked to be rich in the highest values.

Sequence of OsWRKY34 (Q0JBA9 entry or part of it): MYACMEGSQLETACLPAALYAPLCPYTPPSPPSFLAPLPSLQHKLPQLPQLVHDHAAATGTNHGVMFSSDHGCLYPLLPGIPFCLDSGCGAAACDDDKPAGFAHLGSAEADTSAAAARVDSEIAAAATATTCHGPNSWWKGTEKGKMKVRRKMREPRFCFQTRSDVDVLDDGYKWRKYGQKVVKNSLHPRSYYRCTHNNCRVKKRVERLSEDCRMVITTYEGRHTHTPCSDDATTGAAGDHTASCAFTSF

This test has as its target OsWRKY34 (Oryza sativa, UniProt Q0JBA9 1-250). In words: protein-binding microarray (RPBM); PBS, 2% BSA, 51.3 ng/ul salmon testes DNA, 50 uM zinc acetate, 200 nM TF, 25 C, 1 h; high values mean tight binding. The note with it: protein: recombinant; tags: N-terminal polyhistidine and DsRed monomer fusion (pET32a); label: CyDye5-dUTP incorporated in the synthesized complementary strand; 3' TTTTT single-stranded linker to array surface; dsDNA, one strand shown. The gist of the method: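 An Axon 4000B scanner gave the binding signal as per-feature fluorescence intensity in arbitrary units. This followed washing of a custom Agilent array that had been incubated for 1 h at 25 °C with 200 nM protein in PBS, 2% BSA, salmon testes DNA and 50 µM zinc acetate. The proteins were transcription factors fused at the N-terminus to polyhistidine and DsRed, expressed in E. coli BL21-CodonPlus and purified on Ni–NTA.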
For the sequence “AGGTGGTGTTTGGTTGGAGGGGCTAAAGTGGGGCTAAACTCGGAGTCACCTAGTGCAG”, the binding signal is 20000 fluorescence intensity (a.u.).

With “CCGACTGCTCAATCACCACCGGTCTGACCGGCTACCAGAGCGGAGTCACCTAGTGCAG”, the binding signal is 17200 fluorescence intensity (a.u.).

Turning to “TATATATATATATATATATATATATATATATATAAGCGTCCGGAGTCACCTAGTGCAG”, the binding signal is 11300 fluorescence intensity (a.u.). On to “ATCTACTACTATTCTACTCTACTCGCAAGTCTCACAAACACGGAGTCACCTAGTGCAG”, for which the binding signal is 8740 fluorescence intensity (a.u.). For the sequence “CTTCCCTAAATGTTTGACACCGTTGACTTTTTAAAATATACGGAGTCACCTAGTGCAG”, the binding signal is 10500 fluorescence intensity (a.u.).

Consider “TGGGGATGTGTTGTGGTGAGCTGGAAAGTGCAAACTGGTTCGGAGTCACCTAGTGCAG”, for which the binding signal was 9630 fluorescence intensity (a.u.).

As for “GGTGTTTGGTTGGAGGGATTAAAGTGGGGCTAAACTTTAGCGGAGTCACCTAGTGCAG”, the binding signal is 9950 fluorescence intensity (a.u.).

With “TGTAGCTTACTGCTTTGGTTTGGGCTGGTTGTGGATTGGACGGAGTCACCTAGTGCAG”, the binding signal was 11900 fluorescence intensity (a.u.). In the case of “GTGTCGGCGGAGGGGCGCGCGGCGGGGTCGGCGGAGGCGCCGGAGTCACCTAGTGCAG”, the binding signal was 8590 fluorescence intensity (a.u.).

With “CGCATCTCGTTTTCTCTTTATTTGTTTCTTCTTTCGCTTTCGGAGTCACCTAGTGCAG”, the binding signal was 13800 fluorescence intensity (a.u.). As to “CACATGCTTATACCGTTCGTGCTGGAGTTCCTGATCGATGCGGAGTCACCTAGTGCAG”, the binding signal is 8070 fluorescence intensity (a.u.). In the case of “TGGTTTGGTTGTGGTAGATCTTTTTTACTTATTGCTACCACGGAGTCACCTAGTGCAG”, the binding signal is 15800 fluorescence intensity (a.u.). With “GAGGAGGTTGGGTTCTTGATCGGTGTCGGATTTTTGGTTGCGGAGTCACCTAGTGCAG”, the binding signal was 10800 fluorescence intensity (a.u.). In the case of “TCTCTGGTGGCTCCCTGGCGCTCCTCTTCACTCCATCCTCCGGAGTCACCTAGTGCAG”, the binding signal was 9090 fluorescence intensity (a.u.).

On to “CTCGCCGCCGTTCGTCTCCGCCGCCACCGCCGCCGCCATGCGGAGTCACCTAGTGCAG”, for which the binding signal was 11300 fluorescence intensity (a.u.).

On to “CGCTGCGCTGCCGGTCCATTTCTAGAAGCCCTCGCGCTCCCGGAGTCACCTAGTGCAG”, for which the binding signal is 9130 fluorescence intensity (a.u.).

For “TGTTTTGTGGGGAGGGGTGTACATATACAACTTAGTACTCCGGAGTCACCTAGTGCAG”, the binding signal is 20300 fluorescence intensity (a.u.).

In the case of “AACCTCAATTTTGTTTGTTTTGCCTTTTGGTTCAAATACTCGGAGTCACCTAGTGCAG”, the binding signal is 8180 fluorescence intensity (a.u.).

Turning to “CATGGCCTAGTTGGGGTGTTGCGTATGTAATTTATCTGTCCGGAGTCACCTAGTGCAG”, the binding signal was 8100 fluorescence intensity (a.u.).

Consider “GGCGAAGTACTTCTTGGTGTTGTTGCTGCCGCTGCCGGCGCGGAGTCACCTAGTGCAG”, for which the binding signal was 8120 fluorescence intensity (a.u.). For “GACACTAATGTGTGTGAAGGGGAGATTGTTGAATGGTTCCCGGAGTCACCTAGTGCAG” the value was 65200 fluorescence intensity (a.u.). Consider “CTTGTTGATGTGGGTGTTTCTTGGTCGATCCTTCTTGTTTCGGAGTCACCTAGTGCAG”, for which the binding signal is 8330 fluorescence intensity (a.u.). For “ATGATCATAGCCATTTTTCCTCGCTTTAAATATTTGCTACCGGAGTCACCTAGTGCAG” the value was 8490 fluorescence intensity (a.u.); for “GCGGTTGGGTTTGTGTGGTTTTTTTTGAAGGCGGAGTTGTCGGAGTCACCTAGTGCAG”, 12100 fluorescence intensity (a.u.); for “CGTAGGTAAGTAGGGTTATTATAGTTATTTGTGTATATATCGGAGTCACCTAGTGCAG”, 9300 fluorescence intensity (a.u.).

For “ACCATAAAGCCAAGTTTCATCCATAATCCTTATTTTTCATCGGAGTCACCTAGTGCAG”, the binding signal is 8670 fluorescence intensity (a.u.). As for “TCTTGTATTCTCCACTAGTCTTGGGTCATCCATTCTTCAGCGGAGTCACCTAGTGCAG”, the binding signal is 8550 fluorescence intensity (a.u.). In the case of “GCTCCGCCTGCCAGATCCATATGAGCCACCTGCGCCGCTACGGAGTCACCTAGTGCAG”, the binding signal is 8720 fluorescence intensity (a.u.). Regarding “TCGTTTCAAAATACTTGACACCGTTGACTTTTTAGTACGTCGGAGTCACCTAGTGCAG”, the binding signal was 23300 fluorescence intensity (a.u.).

For the sequence “GACACTGCCACCTCACTCTCCACTCCACTATATATACCCTCGGAGTCACCTAGTGCAG”, the binding signal was 12100 fluorescence intensity (a.u.). Take “TTAGATTTTTCTTACAACCATTTGCATTGATTTTTTTTTTCGGAGTCACCTAGTGCAG”: the binding signal is 8960 fluorescence intensity (a.u.). Consider “GGGTGGTCCTGCTTCTACCTTGTATACAAAACATTTCTTCCGGAGTCACCTAGTGCAG”, for which the binding signal is 17000 fluorescence intensity (a.u.). With “TAGATGAAATGGGTTGGGTTGATTTGGGTTGAAATATGATCGGAGTCACCTAGTGCAG”, the binding signal is 21800 fluorescence intensity (a.u.).

As for “GGAGGGGCGGTGGCCGCCGGCGGCCCGCGCGGCGGGAGCGCGGAGTCACCTAGTGCAG”, the binding signal is 9240 fluorescence intensity (a.u.). Next, “AAACTGCCAGCTTTCTGCATCTCTCCGCCCTCATGATGCGCGGAGTCACCTAGTGCAG”: 9490 fluorescence intensity (a.u.). “GCCGTCTTTGCTTGATAGTCTTCGCCATGGGGACTTTGTCCGGAGTCACCTAGTGCAG”: the binding signal is 8210 fluorescence intensity (a.u.).

Turning to “GGCGGTGGCGGTGACGGTGGAGGTGGAGGCGGTGTGGCATCGGAGTCACCTAGTGCAG”, the binding signal is 8420 fluorescence intensity (a.u.). As to “AGTTTTTTCCTTTTAATCTCCGACTTCACCGGGTTTTTTCCGGAGTCACCTAGTGCAG”, the binding signal is 8260 fluorescence intensity (a.u.).

Consider “TTCTGAATGTGATTGAATTAATTGGACTTGCGTTGACCTTCGGAGTCACCTAGTGCAG”, for which the binding signal was 11700 fluorescence intensity (a.u.). Turning to “ATATATATATATATATATATACATACATATACACACACACCGGAGTCACCTAGTGCAG”, the binding signal is 8050 fluorescence intensity (a.u.). For the sequence “GCTCCAGATCTGTGGGTGTCTTTGGGTGAGTGGGCAAATACGGAGTCACCTAGTGCAG”, the binding signal was 11200 fluorescence intensity (a.u.). Next, “AGGTGGAGGTGGAGGTGGAGGAGGGCGGCGGGTGGCGATGCGGAGTCACCTAGTGCAG”: 16500 fluorescence intensity (a.u.); “GGTCGTCGTCTTTGCATTGTCTCCTTGTCCGGTACGTTGGCGGAGTCACCTAGTGCAG”: 9400 fluorescence intensity (a.u.).
